Test [1] is described as follows: HepG2 liver cancer cell viability effects, profiling panel, resazurin fluorescence, 24 h, PK04 Diversity Set (AID 1172). Note: test concentration not given here. As to conditions: higher = more signal. In general terms: Alamar Blue is a resazurin reagent that responds to reducing activity.
The nature of test [2]: basal S. cerevisiae growth modulation, no modifier, primary screen, OD600, strain BY4716, 24 h, basal condition (AID 1173). As to conditions: OD600, 24 h, higher = more signal, called active from +8 up or from −8 down.
Test [3] in a line: MM1S myeloma cell viability, profiling panel, resazurin fluorescence, basal, 24 h, PK04 Diversity Set (AID 1174). Note: test concentration not given here. The note with it: higher = more signal, called active from +8 up or from −8 down.
In test [4] the target is Dihydroorotate dehydrogenase (quinone), mitochondrial (Plasmodium falciparum (isolate 3D7)) (UniProt Q08210). The test is described as follows: PfDHODH enzyme inhibitors, primary screen, biochemical, C-terminal His tag, absorbance 600 nm (AID 1175).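 Note: recombinant parasite enzyme with a five histidine tag at its C terminus; test concentration not given here.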 The note with it: DCIP absorbance 600 nm, higher = more signal, called active from +8 up or from −8 down.
Test [5] can be described thus: P. aeruginosa biofilm formation inhibitors, primary screen, strain PAO1, LB-PBS medium, absorbance 600 nm (AID 1176). Note: test concentration not given here. The note with it: P. aeruginosa PAO1 growth/biofilm, A600, 12 h; higher = more signal.
Test [6] can be described thus: S. cerevisiae RM11-1a growth modifiers, primary screen, strain RM11-1a, OD600, basal, 24 h (AID 1177).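 Note: cultures grown under basal conditions with no added stressor; test concentration not given here.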 The note with it: OD600, 24 h, higher = more signal, called active from +8 up or from −8 down.
The nature of test [7]: E. coli acrAB mutant growth effects, primary screen, E. coli filamentation inducers, strain DRC39, OD650, 24 h (AID 1178).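 Note: growth measured as culture turbidity by optical density at 650 nm; test concentration not given here.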 As to conditions: higher = more signal, called active from +8 up or from −8 down.
Test [8] in a line: E. coli acrAB mutant growth effects, primary screen, E. coli filamentation inducers, strain DRC39, OD650, 48 h (AID 1179).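 Note: screen aims at cell division blockers that make cells filament.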 As to conditions: E. coli DRC39 delta-acrAB growth, higher = more signal, called active from +8 up or from −8 down.
A short description of test [9]: RPMI8226 myeloma cell viability, profiling panel, resazurin fluorescence, basal, 24 h, PK04 Diversity Set (AID 1180).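 Note: RPMI8826 multiple myeloma cell line at 5000 cells per well; test concentration not given here.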 The note with it: higher = more signal.
Test [10] has as its target E3 ubiquitin-protein ligase XIAP (Homo sapiens) (UniProt P98170). The test is described as follows: XIAP binders, primary screen, biophysical, small-molecule microarray, fluorescence 635 nm (AID 1181).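 Note: score merges 667 nm emission and signal to noise over triplicate slides.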 The note with it: small-molecule microarray binding, higher = more signal.

Active and inactive are the calls of the source. Unless noted, the rule behind the calls is not given here.

Chain of Dihydroorotate dehydrogenase (quinone), mitochondrial (Plasmodium falciparum (isolate 3D7)) (Q08210 whole entry, looked up): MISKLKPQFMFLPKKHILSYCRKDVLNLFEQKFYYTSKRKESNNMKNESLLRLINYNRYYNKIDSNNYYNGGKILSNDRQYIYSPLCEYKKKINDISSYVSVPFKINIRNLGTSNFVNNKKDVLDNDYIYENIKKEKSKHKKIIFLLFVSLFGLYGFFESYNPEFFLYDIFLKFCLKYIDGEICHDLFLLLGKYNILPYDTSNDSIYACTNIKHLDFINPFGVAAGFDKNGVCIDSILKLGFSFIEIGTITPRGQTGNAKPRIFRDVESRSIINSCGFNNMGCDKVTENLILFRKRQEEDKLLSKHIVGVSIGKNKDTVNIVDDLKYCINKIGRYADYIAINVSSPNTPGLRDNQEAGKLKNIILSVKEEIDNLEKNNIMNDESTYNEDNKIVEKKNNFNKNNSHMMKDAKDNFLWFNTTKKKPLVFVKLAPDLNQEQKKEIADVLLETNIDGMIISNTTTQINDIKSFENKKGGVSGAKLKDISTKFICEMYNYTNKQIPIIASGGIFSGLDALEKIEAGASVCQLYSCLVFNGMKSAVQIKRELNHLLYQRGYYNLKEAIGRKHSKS
Chain of E3 ubiquitin-protein ligase XIAP (Homo sapiens) (P98170 whole entry, looked up): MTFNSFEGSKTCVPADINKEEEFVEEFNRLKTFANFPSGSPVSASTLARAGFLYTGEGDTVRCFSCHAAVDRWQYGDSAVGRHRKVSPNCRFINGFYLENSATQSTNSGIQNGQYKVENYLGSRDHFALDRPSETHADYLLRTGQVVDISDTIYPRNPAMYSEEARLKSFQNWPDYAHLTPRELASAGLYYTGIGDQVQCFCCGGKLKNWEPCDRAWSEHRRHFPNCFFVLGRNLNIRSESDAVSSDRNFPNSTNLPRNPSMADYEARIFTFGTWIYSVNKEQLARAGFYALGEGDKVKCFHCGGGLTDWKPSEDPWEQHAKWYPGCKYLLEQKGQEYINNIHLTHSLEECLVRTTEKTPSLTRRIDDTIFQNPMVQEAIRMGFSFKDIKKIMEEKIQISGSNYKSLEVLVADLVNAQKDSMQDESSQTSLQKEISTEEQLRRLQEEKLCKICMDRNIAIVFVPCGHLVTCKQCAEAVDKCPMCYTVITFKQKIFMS

As to `C[N+](C)(C)CCCCCCNC(=O)[C@@H]1C[C@@H]2C(=O)NCC(=O)N2[C@@H]1c1cccc(OCCO)c1`, the z-score in test [1] was 0.597; in test [2], -1.33 (inactive); in test [3], 1.26 (inactive); in test [5], 3.7 (inactive); in [6] it was -0.257 (inactive); in test [7] it was -0.858 (inactive). In addition, the values for the z-score in test [8] and in test [9] were -0.765 (inactive) and 0.343, respectively. Moreover, the composite z-score in test [4] is -2.3 (inactive); in [10] it was 0.0192.
Consider `C=C(CCCC)/C(=C/C[C@H](OC(=O)c1ccncc1)c1ccc(CO)o1)c1cc(C(=O)OC)ccc1OC`, for which the z-score was -0.673 in test [1]; -0.756 (inactive) in test [2]; -2.13 (inactive) in [3]; 0.898 (inactive) in [5]; -0.145 (inactive) in test [6]; -0.861 (inactive) in test [7]. In addition, the results for the z-score in test [8] and in test [9] were -0.528 (inactive) and -0.963, respectively. Also, the composite z-score in test [4] is -3.99 (inactive); in [10], 0.0537.
In the case of `COCCCNC(=O)[C@@]1(Cc2ccccc2N=[N+]=[N-])N=C(c2ccc(OCCCO)cc2)O[C@H]1c1ccccc1CN=[N+]=[N-]`, the z-score in test [1] was -0.859; in test [2], -0.255 (inactive); in test [3] it was -1.2 (inactive); in [5] it was 1.72 (inactive); in [6], 0.154 (inactive); in test [7], 2.63 (inactive). Also, the z-score in [8] is 0.575 (inactive); in [9], -2.25. The composite z-score in test [4] was 0.283 (inactive); in test [10] it was -0.183.
With `COC(=O)[C@@]1(Cc2ccccc2)[C@H]2c3cc(C(=O)N(C)C)n(Cc4ccc(O)c(OC)c4)c3C[C@H]2CN1C(=O)c1ccccc1`, the z-score in [1] was 0.563; in test [2], 1.12 (inactive); in test [3], 0.301 (inactive); in test [5], 1.47 (inactive); in test [6], 0.458 (inactive); in [7] it was -0.846 (inactive). In addition, the z-score is 0.202 (inactive) in test [8] and -1.24 in [9]. For the same molecule, the composite z-score in test [4] was -2.88 (inactive); in [10], 0.0422.
Take `[N-]=[N+]=NCc1ccccc1C[C@]1(C(=O)NCCN2CCOCC2)COC(c2ccc(OCCCO)cc2)=N1`: the z-score was -0.801 in test [1]; -1.36 (inactive) in test [2]; -1.28 (inactive) in [3]; 0.535 (inactive) in test [5]; -0.383 (inactive) in test [6]; 0.786 (inactive) in [7]. Further, the results for the z-score in test [8] and in test [9] were 0.0653 (inactive) and 0.106, respectively. For the same molecule, the composite z-score in [4] was 0.456 (inactive); in [10], -0.0125.
Regarding `O=C1c2ccccc2[C@](Cc2ccccc2I)(C(=O)NCC(F)(F)F)[C@H](c2ccc(CO)cc2)N1Cc1ccccc1`, the z-score is 0.846 in [1]; -0.895 (inactive) in test [2]; -0.277 (inactive) in [3]; -0.0344 (inactive) in test [5]; 0.0123 (inactive) in test [6]; 0.496 (inactive) in test [7]. Further, the z-score in test [8] is 1.07 (inactive); in [9], 0.675. The composite z-score was -0.537 (inactive) in test [4] and -0.0962 in [10].
As to `COC(=O)[C@@]1(Cc2ccccc2)[C@H]2c3cc(C(=O)N4CCCC4)n(Cc4ccc(OC(F)(F)F)cc4)c3C[C@H]2CN1C(=O)c1ccccc1`, the z-score is -1.22 in [1]; 1.61 (inactive) in [2]; -2.46 (inactive) in test [3]; 0.632 (inactive) in [5]; 1.85 (inactive) in test [6]; -1.22 (inactive) in test [7]. For the same molecule, the z-score in [8] is -0.439 (inactive); in test [9], -2.62. Besides, the composite z-score in test [4] was 0.868 (inactive); in test [10], 0.131.
As for `C[N+](C)(C)CCCC[C@@H]1NC(=O)[C@H]2C[C@@H](C(=O)NCCCCCCN)[C@@H](c3cccc(OCCO)c3)N2C1=O`, the z-score in [1] was -2.69; in test [2] it was -0.707 (inactive); in [3] it was 0.45 (inactive); in [5], 1.18 (inactive); in test [6] it was -0.0241 (inactive); in test [7], -0.678 (inactive). The z-score in [8] was -1.35 (inactive); in test [9], 0.652. Moreover, the composite z-score in [4] is -0.114 (inactive); in test [10], 0.194.
On to `CCOC(=O)C1=CC[C@@H](c2ccccc2)N(S(=O)(=O)c2ccc(C)cc2)[C@H]1C=C(C)C`, for which the z-score in [1] is 0.576; in test [2], 2.78 (inactive); in test [3], -0.85 (inactive); in test [5], 0.229 (inactive); in [6], 1.65 (inactive); in test [7], -0.147 (inactive). Moreover, the z-score in test [8] was 0.449 (inactive); in [9], -2.1. Also, the composite z-score in test [4] is 0.274 (inactive); in [10], 0.394.
With `COCCCNC(=O)[C@@]1(C)c2ccccc2C(=O)N(c2ccc(C)cn2)[C@H]1c1ccc(CO)cc1`, the z-score in test [1] was 0.361; in test [2] it was -0.156 (inactive); in test [3], -0.321 (inactive); in test [5] it was 0.112 (inactive); in test [6] it was -0.795 (inactive); in test [7], -0.0985 (inactive). Moreover, the z-score in test [8] is -0.087 (inactive); in test [9] it was 0.157. Further, the composite z-score in test [4] was 0.0772 (inactive); in test [10] it was 0.286.
As for `C=CCOC(=O)[C@@H]1[C@H]2C(=O)O[C@H](c3ccccc3)[C@H](c3ccccc3)N2[C@H](c2ccc(OCCOC(=O)[C@@H]3C[C@@H]4C(=O)N5CCC[C@H]5C(=O)N4[C@@H]3c3cccc(OCCO)c3)cc2)[C@@]12C(=O)Nc1ccc(I)cc12`, the z-score in test [1] was 0.586; in test [2], 1.53 (inactive); in [3] it was 0.356 (inactive); in test [5], 1.69 (inactive); in test [6], 2.07 (inactive); in test [7] it was 0.132 (inactive). Besides, the z-score was -0.63 (inactive) in [8] and 0.281 in test [9]. Further, the results for the composite z-score in [4] and in [10] were -0.652 (inactive) and -0.224, respectively.
Take `COc1cccc(C)c1NC(=O)O[C@H]1[C@H](OC(=O)Nc2ccccc2)[C@H](OC(=O)Nc2ccccc2)[C@@H](OC)O[C@@H]1CO`: the z-score in test [1] was -1.22; in test [2], 0.803 (inactive); in [3], -2.2 (inactive); in test [5], 0.565 (inactive); in test [6] it was 0.673 (inactive); in test [7] it was 0.462 (inactive). The z-score was -0.358 (inactive) in [8] and -1.65 in test [9]. Also, the composite z-score in test [4] was 0.111 (inactive); in test [10], 0.0744.

For the origin of these results see PubChem BioAssay.
